Data taken from the supplement of paper PMC8371130.
Where a name gives a salt, the structure may show the parent alone.

What follows are molecules tested on HL-1 (assay: relative cell viability (CellTiter-Glo) vs DMSO control (% of DMSO control); higher = more viable cells). Settings: oxygen condition: hypoxia 48 h (1% O2) + reoxygenation 24 h; 40 nM.
Outline: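 Plating of HL-1 mouse atrial cardiomyocytes at 1000 cells per well in 384-well plates was done together with compounds at 40, 200, 1000 or 5000 nM in 0.01% DMSO. A day later the cells faced 48 h of 1% O2 and then 24 h of reoxygenation, or matching normoxia. Viability was measured via CellTiter-Glo luminescence and set relative to vehicle-treated control cells.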

Row | Compound | relative cell viability
1 | CC(C)NCC(O)c1ccc(NS(C)(=O)=O)cc1 (centres undefined) [Sotalol] | 100
2 | CC1=C(C(=O)OC(C)C)C(c2cccc([N+](=O)[O-])c2)C(C(=O)OC2CN(C(c3ccccc3)c3ccccc3)C2)=C(N)N1 (centres undefined) [Azelnidipine] | 104
3 | C[C@@H]1C[C@H]2[C@@H]3C[C@H](F)C4=CC(=O)C=C[C@]4(C)[C@@]3(F)[C@@H](O)C[C@]2(C)[C@@]1(O)C(=O)CO [Flumethasone] | 105
4 | N#CC[C@H](C1CCCC1)n1cc(-c2ncnc3[nH]ccc23)cn1 [Ruxolitinib] | 95.7
5 | C[N+](C)(C)C[C@H](O)CC(=O)[O-] [L-carnitine] | 102
6 | CN1CCN(CCCN2c3ccccc3Sc3ccc(C(F)(F)F)cc32)CC1 [Trifluoperazine 2HCl] | 102
7 | CCCCCCCCOc1ccccc1C(=O)Nc1ccc(C(=O)OCC[N+](C)(CC)CC)cc1 [Otilonium Bromide] | 101
8 | CC(C)NC[C@H](O)COc1ccc(CCOCC2CC2)cc1 [Levobetaxolol HCl] | 110
9 | CCN1CCC[C@H]1CNC(=O)c1cc(S(N)(=O)=O)ccc1OC [Levosulpiride] | 98
10 | CN(C)CCN(Cc1cccs1)c1ccccn1 [Methapyrilene HCl] | 104
11 | O=C(O)c1cc(=O)c2ccccc2o1 [Chromocarb] | 103
12 | Cl.N=C(N)NCCC[C@H](N)C(=O)O [L-Arginine HCl] | 97.5
13 | NC[C@H]1CC[C@H](C(=O)O)CC1 [Tranexamic acid] | 99.9
14 | N[C@@H]1CCCCN(c2c(F)cc3c(=O)c(C(=O)O)cn(C4CC4)c3c2Cl)C1 [Besifloxacin HCl] | 96.9
